# Measured values taken from the supplement of paper PMC11732987, “Enantioselective OTUD7B fragment discovery through chemoproteomics screening and high-throughput optimisation” (Communications Chemistry, 2025).
# Unmarked numbers belong to inactive results.
# Tests used:
# Test in all cases: log2 ratio of Biotin-Ahx-Ub-VS probe labelling (compound/DMSO); higher = less target engagement, active = hit call of the paper (q ≤ 0.05, log2 ratio ≤ -1)
# Details in all cases: treatment time: 3 h
# [1] = compound: CCC1N(CCc2sccc12)C(=O)CCl
# Method in brief: (§1)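 HEK293T lysate (495 µg per sample, in Tris/CHAPS/IGEPAL buffer with protease inhibitors) was exposed in triplicate to compound at 50 or 200 µM, or to DMSO, for 3 h, then to Biotin-Ahx-Ub-VS (0.5 µM final) for 1 h. The labelled DUBs were enriched on NeutrAvidin, digested with LysC and trypsin, and analysed by diaPASEF LC-MS/MS. Average base-two log ratios of compound over DMSO came from median-normalised label-free quantities by unpaired t-test. Only proteins with at least 2 unique peptides were used.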
# [2] = compound: CN1c2ccccc2C(CS1(=O)=O)NC(=O)CCl
# Method in brief: as §1
# [3] = compound: Cl.ClCC(=O)N1CCc2ncncc2C1
# Method in brief: as §1
# [4] = compound: Cl.Cn1ncc2C(CCCc12)NC(=O)CCl
# Method in brief: as §1
# [5] = compound: ClCC(=O)NC1CCOc2ccccc12
# Method in brief: as §1
# [6] = compound: ClCC(=O)NC1CCCc2ccccc12
# Method in brief: (§2)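 HEK293T lysate (495 µg per sample, in Tris/CHAPS/IGEPAL buffer with protease inhibitors) was treated in triplicate with compound over a concentration series or DMSO for 3 h, then with Biotin-Ahx-Ub-VS (0.5 µM final) for 1 h. Labelled DUBs were NeutrAvidin-enriched, digested with LysC and trypsin, and run by diaPASEF LC-MS/MS. Spectronaut label-free protein quantities were global-median-normalised. Values are average log2 ratios compound/DMSO from an unpaired t-test, using proteins with ≥2 unique peptides.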
# [7] = compound: ClCC(=O)N[C@@H]1CCCc2ccccc12
# Method in brief: as §2
# [8] = compound: ClCC(=O)N[C@H]1CCCc2ccccc12
# Method in brief: as §2
# [9] = compound: CCC1N(CCc2cc(OC)c(Cl)cc12)C(=O)CCl
# Method in brief: as §1
# [10] = compound: CCCC1N(CCc2cc(OC)c(OC)cc12)C(=O)CCl
# Method in brief: as §1
# UniProt Q96RU2, sequence (Q96RU2 whole entry): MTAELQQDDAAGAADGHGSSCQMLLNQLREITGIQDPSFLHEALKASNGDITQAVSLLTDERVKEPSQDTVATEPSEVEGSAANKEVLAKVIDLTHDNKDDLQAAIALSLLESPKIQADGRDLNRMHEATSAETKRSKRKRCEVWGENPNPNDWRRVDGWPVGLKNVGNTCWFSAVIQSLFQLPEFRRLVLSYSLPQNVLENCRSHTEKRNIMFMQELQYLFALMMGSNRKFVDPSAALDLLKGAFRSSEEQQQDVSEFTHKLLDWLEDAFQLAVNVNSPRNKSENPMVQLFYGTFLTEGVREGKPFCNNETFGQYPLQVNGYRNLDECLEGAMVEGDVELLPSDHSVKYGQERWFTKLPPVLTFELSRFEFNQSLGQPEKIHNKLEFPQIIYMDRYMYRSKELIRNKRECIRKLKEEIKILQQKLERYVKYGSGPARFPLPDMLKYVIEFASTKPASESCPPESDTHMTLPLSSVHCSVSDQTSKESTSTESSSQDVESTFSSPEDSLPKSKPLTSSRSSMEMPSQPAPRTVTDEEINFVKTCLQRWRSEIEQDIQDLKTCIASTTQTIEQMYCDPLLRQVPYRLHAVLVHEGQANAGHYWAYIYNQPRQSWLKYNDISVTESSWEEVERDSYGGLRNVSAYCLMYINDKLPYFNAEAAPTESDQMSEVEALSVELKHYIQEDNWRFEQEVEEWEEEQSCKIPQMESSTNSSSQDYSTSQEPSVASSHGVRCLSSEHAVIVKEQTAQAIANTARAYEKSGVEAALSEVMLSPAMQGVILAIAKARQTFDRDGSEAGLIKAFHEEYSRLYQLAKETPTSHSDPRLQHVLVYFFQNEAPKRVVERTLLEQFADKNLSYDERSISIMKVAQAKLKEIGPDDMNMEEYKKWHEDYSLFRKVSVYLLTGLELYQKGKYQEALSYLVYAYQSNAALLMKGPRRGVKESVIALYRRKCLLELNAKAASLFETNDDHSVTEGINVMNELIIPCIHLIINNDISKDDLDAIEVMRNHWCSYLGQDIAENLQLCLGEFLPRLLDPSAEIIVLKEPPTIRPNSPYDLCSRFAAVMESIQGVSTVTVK
# UniProt P62068, sequence (P62068 whole entry): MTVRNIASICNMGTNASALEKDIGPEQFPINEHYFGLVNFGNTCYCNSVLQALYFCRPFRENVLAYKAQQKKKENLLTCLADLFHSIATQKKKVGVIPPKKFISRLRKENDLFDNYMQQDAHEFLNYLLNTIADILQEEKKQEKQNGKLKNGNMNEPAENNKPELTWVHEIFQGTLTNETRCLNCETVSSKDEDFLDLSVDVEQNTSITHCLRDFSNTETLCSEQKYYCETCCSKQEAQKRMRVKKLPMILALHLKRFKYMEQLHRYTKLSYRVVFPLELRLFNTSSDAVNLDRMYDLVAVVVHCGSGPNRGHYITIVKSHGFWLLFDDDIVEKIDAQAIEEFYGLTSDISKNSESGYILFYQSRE
target,measurement,setting,value
USP46 (UniProt P62068),log2 ratio of Biotin-Ahx-Ub-VS probe labelling,[1]; compound concentration: 50uM,0.00875
same,log2 ratio of Biotin-Ahx-Ub-VS probe labelling,[1]; compound concentration: 200uM,-0.386
same,log2 ratio of Biotin-Ahx-Ub-VS probe labelling,[2]; compound concentration: 50uM,-0.283
same,log2 ratio of Biotin-Ahx-Ub-VS probe labelling,[2]; compound concentration: 200uM,-0.392
same,log2 ratio of Biotin-Ahx-Ub-VS probe labelling,[3]; compound concentration: 50uM,-0.496
same,log2 ratio of Biotin-Ahx-Ub-VS probe labelling,[3]; compound concentration: 200uM,-0.363
same,log2 ratio of Biotin-Ahx-Ub-VS probe labelling,[4]; compound concentration: 50uM,0.0697
same,log2 ratio of Biotin-Ahx-Ub-VS probe labelling,[4]; compound concentration: 200uM,-0.0122
same,log2 ratio of Biotin-Ahx-Ub-VS probe labelling,[5]; compound concentration: 50uM,-0.118
same,log2 ratio of Biotin-Ahx-Ub-VS probe labelling,[5]; compound concentration: 200uM,-0.18
same,log2 ratio of Biotin-Ahx-Ub-VS probe labelling,[6]; compound concentration: 0.78uM,-0.00158
same,log2 ratio of Biotin-Ahx-Ub-VS probe labelling,[6]; compound concentration: 1.56uM,-0.0881
same,log2 ratio of Biotin-Ahx-Ub-VS probe labelling,[6]; compound concentration: 3.13uM,-0.475
same,log2 ratio of Biotin-Ahx-Ub-VS probe labelling,[6]; compound concentration: 6.25uM,-0.276
same,log2 ratio of Biotin-Ahx-Ub-VS probe labelling,[6]; compound concentration: 12.5uM,-0.393
same,log2 ratio of Biotin-Ahx-Ub-VS probe labelling,[6]; compound concentration: 25uM,-0.421
same,log2 ratio of Biotin-Ahx-Ub-VS probe labelling,[6]; compound concentration: 50uM,-0.311
same,log2 ratio of Biotin-Ahx-Ub-VS probe labelling,[6]; compound concentration: 100uM,0.116
same,log2 ratio of Biotin-Ahx-Ub-VS probe labelling,[6]; compound concentration: 200uM,-0.326
same,log2 ratio of Biotin-Ahx-Ub-VS probe labelling,[7]; compound concentration: 0.78uM,-0.158
same,log2 ratio of Biotin-Ahx-Ub-VS probe labelling,[7]; compound concentration: 1.56uM,-0.00787
same,log2 ratio of Biotin-Ahx-Ub-VS probe labelling,[7]; compound concentration: 3.13uM,0.116
same,log2 ratio of Biotin-Ahx-Ub-VS probe labelling,[7]; compound concentration: 6.25uM,0.0618
same,log2 ratio of Biotin-Ahx-Ub-VS probe labelling,[7]; compound concentration: 12.5uM,0.00378
same,log2 ratio of Biotin-Ahx-Ub-VS probe labelling,[7]; compound concentration: 25uM,-0.153
same,log2 ratio of Biotin-Ahx-Ub-VS probe labelling,[7]; compound concentration: 50uM,-0.14
same,log2 ratio of Biotin-Ahx-Ub-VS probe labelling,[7]; compound concentration: 100uM,-0.166
same,log2 ratio of Biotin-Ahx-Ub-VS probe labelling,[7]; compound concentration: 200uM,-0.243
same,log2 ratio of Biotin-Ahx-Ub-VS probe labelling,[8]; compound concentration: 0.78uM,0.11
same,log2 ratio of Biotin-Ahx-Ub-VS probe labelling,[8]; compound concentration: 1.56uM,-0.348
same,log2 ratio of Biotin-Ahx-Ub-VS probe labelling,[8]; compound concentration: 3.13uM,-0.0607
same,log2 ratio of Biotin-Ahx-Ub-VS probe labelling,[8]; compound concentration: 6.25uM,-0.153
same,log2 ratio of Biotin-Ahx-Ub-VS probe labelling,[8]; compound concentration: 12.5uM,0.0225
same,log2 ratio of Biotin-Ahx-Ub-VS probe labelling,[8]; compound concentration: 25uM,-0.138
same,log2 ratio of Biotin-Ahx-Ub-VS probe labelling,[8]; compound concentration: 50uM,0.0154
same,log2 ratio of Biotin-Ahx-Ub-VS probe labelling,[8]; compound concentration: 100uM,-0.107
same,log2 ratio of Biotin-Ahx-Ub-VS probe labelling,[8]; compound concentration: 200uM,-0.288
same,log2 ratio of Biotin-Ahx-Ub-VS probe labelling,[9]; compound concentration: 50uM,-0.0362
same,log2 ratio of Biotin-Ahx-Ub-VS probe labelling,[9]; compound concentration: 200uM,-1.5 (active)
same,log2 ratio of Biotin-Ahx-Ub-VS probe labelling,[10]; compound concentration: 50uM,-0.446
same,log2 ratio of Biotin-Ahx-Ub-VS probe labelling,[10]; compound concentration: 200uM,-0.735
USP28 (UniProt Q96RU2),log2 ratio of Biotin-Ahx-Ub-VS probe labelling,[1]; compound concentration: 50uM,-0.105
same,log2 ratio of Biotin-Ahx-Ub-VS probe labelling,[1]; compound concentration: 200uM,-0.495
same,log2 ratio of Biotin-Ahx-Ub-VS probe labelling,[2]; compound concentration: 50uM,-0.127
same,log2 ratio of Biotin-Ahx-Ub-VS probe labelling,[2]; compound concentration: 200uM,-0.556
same,log2 ratio of Biotin-Ahx-Ub-VS probe labelling,[3]; compound concentration: 50uM,-0.0823
same,log2 ratio of Biotin-Ahx-Ub-VS probe labelling,[3]; compound concentration: 200uM,-0.643
same,log2 ratio of Biotin-Ahx-Ub-VS probe labelling,[4]; compound concentration: 50uM,0.00687
same,log2 ratio of Biotin-Ahx-Ub-VS probe labelling,[4]; compound concentration: 200uM,-0.349
same,log2 ratio of Biotin-Ahx-Ub-VS probe labelling,[5]; compound concentration: 50uM,0.0277
same,log2 ratio of Biotin-Ahx-Ub-VS probe labelling,[5]; compound concentration: 200uM,-0.467
same,log2 ratio of Biotin-Ahx-Ub-VS probe labelling,[6]; compound concentration: 0.78uM,-0.115
same,log2 ratio of Biotin-Ahx-Ub-VS probe labelling,[6]; compound concentration: 1.56uM,0.0493
same,log2 ratio of Biotin-Ahx-Ub-VS probe labelling,[6]; compound concentration: 3.13uM,-0.068
same,log2 ratio of Biotin-Ahx-Ub-VS probe labelling,[6]; compound concentration: 6.25uM,-0.0775
same,log2 ratio of Biotin-Ahx-Ub-VS probe labelling,[6]; compound concentration: 12.5uM,-0.136
same,log2 ratio of Biotin-Ahx-Ub-VS probe labelling,[6]; compound concentration: 25uM,-0.188
same,log2 ratio of Biotin-Ahx-Ub-VS probe labelling,[6]; compound concentration: 50uM,-0.185
same,log2 ratio of Biotin-Ahx-Ub-VS probe labelling,[6]; compound concentration: 100uM,-0.427
same,log2 ratio of Biotin-Ahx-Ub-VS probe labelling,[6]; compound concentration: 200uM,-0.751
same,log2 ratio of Biotin-Ahx-Ub-VS probe labelling,[7]; compound concentration: 0.78uM,-0.289
same,log2 ratio of Biotin-Ahx-Ub-VS probe labelling,[7]; compound concentration: 1.56uM,-0.168
same,log2 ratio of Biotin-Ahx-Ub-VS probe labelling,[7]; compound concentration: 3.13uM,-0.114
same,log2 ratio of Biotin-Ahx-Ub-VS probe labelling,[7]; compound concentration: 6.25uM,-0.181
same,log2 ratio of Biotin-Ahx-Ub-VS probe labelling,[7]; compound concentration: 12.5uM,-0.122
same,log2 ratio of Biotin-Ahx-Ub-VS probe labelling,[7]; compound concentration: 25uM,-0.154
same,log2 ratio of Biotin-Ahx-Ub-VS probe labelling,[7]; compound concentration: 50uM,-0.239
same,log2 ratio of Biotin-Ahx-Ub-VS probe labelling,[7]; compound concentration: 100uM,-0.221
same,log2 ratio of Biotin-Ahx-Ub-VS probe labelling,[7]; compound concentration: 200uM,-0.426
same,log2 ratio of Biotin-Ahx-Ub-VS probe labelling,[8]; compound concentration: 0.78uM,-0.0897
same,log2 ratio of Biotin-Ahx-Ub-VS probe labelling,[8]; compound concentration: 1.56uM,-0.144
same,log2 ratio of Biotin-Ahx-Ub-VS probe labelling,[8]; compound concentration: 3.13uM,-0.065
same,log2 ratio of Biotin-Ahx-Ub-VS probe labelling,[8]; compound concentration: 6.25uM,0.0299
same,log2 ratio of Biotin-Ahx-Ub-VS probe labelling,[8]; compound concentration: 12.5uM,-0.143
same,log2 ratio of Biotin-Ahx-Ub-VS probe labelling,[8]; compound concentration: 25uM,-0.24
same,log2 ratio of Biotin-Ahx-Ub-VS probe labelling,[8]; compound concentration: 50uM,-0.318
same,log2 ratio of Biotin-Ahx-Ub-VS probe labelling,[8]; compound concentration: 100uM,-0.618
same,log2 ratio of Biotin-Ahx-Ub-VS probe labelling,[8]; compound concentration: 200uM,-0.996
same,log2 ratio of Biotin-Ahx-Ub-VS probe labelling,[9]; compound concentration: 50uM,-0.146
same,log2 ratio of Biotin-Ahx-Ub-VS probe labelling,[9]; compound concentration: 200uM,-0.945
same,log2 ratio of Biotin-Ahx-Ub-VS probe labelling,[10]; compound concentration: 50uM,-0.218
same,log2 ratio of Biotin-Ahx-Ub-VS probe labelling,[10]; compound concentration: 200uM,-0.719
